Measurements published in PubChem BioAssay (EPA / NIEHS).
Records with an inconclusive call do not appear. Active and inactive are the calls of the source. Rule for the calls: active = hit-call score of the fitted dose curve at least 0.9, where 1 is the maximum; inconclusive = response in the unintended direction; inactive = score below 0.9.

Assay: Tanguay_ZF_120hpf_CIRC_legacy: (Legacy) Oregon State University Tanguay Lab 120 Hour Post-fertilization zebrafish Assay for Circulatory Malformation (AID 2283651)
Description: Tanguay_ZF_120hpf_legacy is a whole embryo, multiplexed endpoint assay using zebrafish larvae exposed for 120 hours post fertilization on a 96-well plate.Tanguay_ZF_120hpf_CIRC_legacy is one of one assay component(s) measured or calculated from the Tanguay_ZF_120hpf_legacy assay. It is designed to make measurements of zebrafish development as detected with brightfield microscopy of developing zebrafish embryos.Data from the assay component Tanguay_ZF_120hpf_CIRC_legacy was analyzed into 1 assay endpoints. This assay endpoint, Tanguay_ZF_120hpf_CIRC_legacy, was analyzed in the positive analysis fitting direction relative to DMSO as the negative control and baseline of activity. Using a type of morphology reporter, gain-of-signal activity can be used to understand changes in developmentals as they relate to the whole embryo. To generalize the intended target to other relatable targets, this assay endpoint is annotated to the zebrafish development intended target family, where the subfamily is angiogenesis.
Zebrafish husbandry: Tropical 5D wild-type adult zebrafish were housed in at an approximate density of 1000 per 100 gallon tank at the Sinnhuber Aquatic Research Laboratory, Oregon State University, Corvallis, OR. Each tank was kept at standard laboratory conditions of 28C on a 14-h light/10-h dark photoperiod in fish water consisting of reverse osmosis water supplemented with a commercially available salt (Instant Ocean). Spawning funnels were placed into the tanks the night prior, and embryos were collected and staged. To increase bioavailability, the chorion was enzymatically removed using pronase (63.6mg/ml, >/= 3.5U/mg, Sigma-Aldrich: P5147) at 4 hours post fertilization (hpf) using a custom automated dechorionator.Chemical exposures: Six hpf dechorionated embryos were placed 1 embryo per well in a 96-well plate prefilled with 90 ul of EM using automated embryo placement systems (AEPS). Ten microliters of each row of dilution plate 2 was added to 2 exposure plates. The final DMSO concentration used was 0.64% (vol/vol). Thirty-two embryos were also exposed to 5uM trimethyltin chloride (positive control). Plates were sealed to prevent evaporation and foil covered to reduce light exposure and kept in a 28C incubator. Embryos were statically exposed until 120 hpf. At 24 hpf, embryos were assessed for photomotor response using a custom photomotor response analysis tool (PRAT) and for developmental toxicity endpoints (MO24: mortality at 24 hpf, DP: developmental progression, SM: spontaneous movement, and NC: notochord distortion). At 120 hpf, locomotor activity was measured using Viewpoint Zebralab and assessed for 18 endpoints. Zebrafish acquisition and analysis program (ZAAP), a custom program designed to inventory, acquire, and manage zebrafish data, was used to collect developmental endpoints as either present or absent (i.e., binary responses were recorded). If mortality occurred for an embryo (at either 24 or 120 hpf), the non-mortality endpoints were not measured.

Row | SMILES | outcome | AC50
1 | CCOP(=O)(NC(C)C)Oc1ccc(SC)c(C)c1 (stereo not given) | inactive | –
2 | C#CC(C)(C)NC(=O)c1cc(Cl)cc(Cl)c1 | inactive | –
3 | CC(C)N(C(=O)SCC(Cl)=C(Cl)Cl)C(C)C | inactive | –
4 | COP(=O)(OC)OC(Br)C(Cl)(Cl)Br (stereo not given) | inactive | –
5 | CN(C)[C@@H]1C(=O)C(C(N)=O)=C(O)[C@@]2(O)C(=O)C3=C(O)c4c(O)cccc4[C@@](C)(O)[C@H]3[C@H](O)[C@@H]12 | inactive | –
6 | CCC(=O)Nc1ccc(Cl)c(Cl)c1 | inactive | –
7 | CCCCSP(=O)(SCCCC)SCCCC | inactive | –
8 | Cc1nn(-c2cc(NS(C)(=O)=O)c(Cl)cc2Cl)c(=O)n1C(F)F | inactive | –
9 | CCCCN(CC)c1c([N+](=O)[O-])cc(C(F)(F)F)cc1[N+](=O)[O-] | inactive | –
10 | CC1=NNC(=O)N(/N=C/c2cccnc2)C1 | inactive | –
11 | CCNc1nc(Cl)nc(NC(C)(C)C#N)n1 | inactive | –
12 | COc1cc(OC)nc(Sc2cccc(Cl)c2C(=O)O)n1 | inactive | –
13 | CC(Oc1cccc(Cl)c1)C(=O)O (stereo not given) | inactive | –
14 | FC(F)C(F)(F)OCC(Cn1cncn1)c1ccc(Cl)cc1Cl (stereo not given) | – | 17.2 µM (active)
15 | CC(=NC#N)N(C)Cc1ccc(Cl)nc1 | inactive | –
16 | CNc1cnn(-c2cccc(C(F)(F)F)c2)c(=O)c1Cl | inactive | –
17 | CNC(=O)ON=C(C)SC | inactive | –
18 | O=C(O)c1cc(Oc2ccc(C(F)(F)F)cc2Cl)ccc1[N+](=O)[O-] | inactive | –
19 | C[Si](Cn1cncn1)(c1ccc(F)cc1)c1ccc(F)cc1 | inactive | –
20 | COP(=O)(OC)C(O)C(Cl)(Cl)Cl (stereo not given) | inactive | –

Row | SMILES | outcome | AC50
21 | CCC(CC)Nc1c([N+](=O)[O-])cc(C)c(C)c1[N+](=O)[O-] | inactive | –
22 | COP(=O)(OC)SCn1c(=O)oc2cc(Cl)cnc21 | inactive | –
23 | CCCSP(=O)(OCC)SCCC | inactive | –
24 | CSc1nc(NC(C)C)nc(NC(C)C)n1 | inactive | –
25 | CCC(=NOC/C=C/Cl)C1=C(O)CC(C2CCOCC2)CC1=O (stereo not given) | inactive | –
26 | CC(C)=CC1C(C(=O)OCN2C(=O)C3=C(CCCC3)C2=O)C1(C)C (stereo not given) | inactive | –
27 | CC1(C(=O)Nc2ccc(O)c(Cl)c2Cl)CCCCC1 | inactive | –
28 | Cc1ccn2nc(S(=O)(=O)Nc3c(F)cccc3F)nc2n1 | inactive | –
29 | N#CSCSC#N | inactive | –
30 | C=C(C)[C@H]1Cc2c(ccc3c2O[C@@H]2COc4cc(OC)c(OC)cc4[C@@H]2C3=O)O1 | inactive | –
31 | CCc1cccc(CC)c1N(COC)C(=O)CCl | inactive | –
32 | COP(=O)(NC(C)=O)SC (stereo not given) | inactive | –
33 | CCOP(=S)(OCC)Oc1ccc2c(C)c(Cl)c(=O)oc2c1 | inactive | –
34 | CCOP(=O)(OCC)Oc1cc(C)nc(C(C)C)n1 | inactive | –
35 | CC(C1CC1)C(O)(Cn1cncn1)c1ccc(Cl)cc1 (stereo not given) | inactive | –
36 | CN(C)C(=O)Nc1cccc(C(F)(F)F)c1 | inactive | –
37 | O=[N+]([O-])c1cc(C(F)(F)F)c(Cl)c([N+](=O)[O-])c1Nc1ncc(C(F)(F)F)cc1Cl | inactive | –
38 | CCOP(=S)(Oc1cnc(C(C)(C)C)nc1)OC(C)C (stereo not given) | inactive | –
39 | CCOC(=O)COc1cc(-c2nn(C)c(OC(F)F)c2Cl)c(F)cc1Cl | inactive | –
40 | CON=C(C(=O)OC)c1ccccc1CON=C(C)c1cccc(C(F)(F)F)c1 | inactive | –
